MCL1 BIM primary = inhibitors of human MCL1 binding to BIM-BH3 peptide; AID 2057; 0.68% of 320,000 active; GST-MCL1 / FITC-Bim-BH3 fluorescence polarization; inhibition, % at 10.9 µM; Q07820;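 active = inhibition above the mean inhibition of all tested compounds plus 3 SD, set per campaign, cut at about 40% in these data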;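 also: higher means more loss of mP so more displacement of Bim peptide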
Target sequence (Q07820 whole entry, looked up): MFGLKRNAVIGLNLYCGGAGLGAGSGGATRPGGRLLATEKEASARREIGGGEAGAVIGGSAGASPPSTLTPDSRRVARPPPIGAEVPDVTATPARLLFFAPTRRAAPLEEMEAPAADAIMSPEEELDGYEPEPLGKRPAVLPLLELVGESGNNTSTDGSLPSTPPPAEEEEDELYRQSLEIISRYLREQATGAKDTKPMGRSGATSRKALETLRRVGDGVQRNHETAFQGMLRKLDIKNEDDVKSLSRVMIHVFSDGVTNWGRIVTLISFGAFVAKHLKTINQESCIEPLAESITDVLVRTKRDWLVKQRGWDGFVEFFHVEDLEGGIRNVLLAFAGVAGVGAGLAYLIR
BCLXL inh = Bcl-xL (human) inhibition; inhibition, % at 10.9 µM; Q07817; GST-Bcl-xL / FITC-Bim BH3 peptide fluorescence polarization; 0.7% of 320,000 active;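 active = inhibition above the mean of all tested compounds plus 3 SD, cutoff set per campaign, cut at about 30% in these data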;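 also: inhibitors lower millipolarization by displacing the labeled peptide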
EBV gp42 inh = EBV gp42 inhibition | AID 1085 | Q1HVG2 | inhibition, % (tested at 21.74 µM) | Fluorescence polarization binding assay, mP read-out | 0.42% of 220,000 active; in the data active = inhibition above about 50%
Target sequence (Q1HVG2 whole entry, looked up): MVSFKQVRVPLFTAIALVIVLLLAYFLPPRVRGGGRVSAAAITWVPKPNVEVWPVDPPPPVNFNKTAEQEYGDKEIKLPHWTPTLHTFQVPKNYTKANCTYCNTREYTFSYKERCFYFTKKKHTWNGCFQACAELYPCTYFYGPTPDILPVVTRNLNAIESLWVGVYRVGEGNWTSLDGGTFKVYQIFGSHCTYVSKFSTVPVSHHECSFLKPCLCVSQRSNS
GLD-1 RNA inh = GLD-1-TGE RNA interaction inhibition (C. elegans). Q17339. purified GLD-1 + fluorescein TGE RNA, fluorescence polarization. inhibition, % at 5.96 µM. 0.44% of 320,000 active. AID 2280;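 active = percent inhibition above a per-plate cutoff, the plate mean of test compounds plus 3 SD, cut at about 30% in these data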
MEX-5 binding = C. elegans MEX-5 TCR-2 RNA binding activity; MEX-5/FITC-TCR2 RNA binding, fluorescence polarization; hits give low values; activity score (negative = inhibition of binding), % at 10 µM; 0.38% of 300,000 active; AID 1832;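 active = inhibition past about -25% in most replicates, and total fluorescence under double the plate's negative control median, limit read from the data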
Of the large screens only hits and unclear results are named; the others gave an inactive call. This is a sample that favours compounds with a hit; in the whole collection about 1.3% have one here.

Cc1noc(C)c1S(=O)(=O)N1CCC(C(=O)N2CCC(N3CCCCC3)CC2)CC1	none
COc1cc2cc(C#N)c(SCC(=O)N3CCOCC3)nc2cc1OC	none
Cc1ncc([N+](=O)[O-])n1Cc1cccc2ccccc12	EBV gp42 inh 66
CCc1nnc(NC(=O)Cn2nc(-c3ccccc3OC)ccc2=O)s1	none
Cc1ccccc1CSc1ccc2nnc(-c3ccccn3)n2n1	none
Oc1ccc(/C=N/Nc2ccnc3cc(Cl)ccc23)cc1O	none
CCC1(C)Cc2ccccc2/C(=C/C(=O)N2CCCCC2)N1 (centres undefined)	BCLXL inh 31
O=C(c1cc(-c2ccc(Cl)cc2)on1)N1CCCCCC1	GLD-1 RNA inh 34 (no result: EBV gp42 inh)
Nc1ccc2nc(CCCO)[nH]c2c1	MEX-5 binding -49
O=C(C1CC1)N1N=C(c2ccncc2)CC1(O)C(F)(F)F (centres undefined)	none
CC1=NN(C(N)=S)C(=O)C1N=Nc1cccc(C(=O)O)c1 (centres undefined)	MEX-5 binding -30 (no result: MCL1 BIM primary, BCLXL inh, EBV gp42 inh, GLD-1 RNA inh)
Fc1ccc(Br)cc1C1C=C(c2ccc(Br)s2)Nc2ncnn21 (centres undefined)	BCLXL inh 38
CCOC(=O)c1c(NC(=O)CC2Sc3ccc(C(F)(F)F)cc3NC2=O)sc(C)c1C (centres undefined)	none
O=C(CC1Nc2ccccc2NC1=O)NCCCN1CCCCCC1 (centres undefined)	none
CCOc1c(C=C(C#N)C#N)c2ccccc2n1CC	MEX-5 binding -39
COc1ccc(-c2[nH]ncc2CNC(C)c2cn(C)nc2C)c(F)c1 (centres undefined)	BCLXL inh 68
Cn1ncc(N)c1C(=O)Nc1cccc(C(F)(F)F)c1	BCLXL inh 41
C[N+]1=C(/C=C/Nc2ccccc2Cl)C(C)(C)c2ccccc21	none
CCCSc1nnc2nc3c(nn12)c1ccccc1n3C	MEX-5 binding -35
c1ccc2nc(N3CCCC3)c(N3CCCC3)nc2c1	MCL1 BIM primary 44, BCLXL inh 39
CC(C)C(CO)NC(=O)CC(=O)NC(CO)C(C)C (centres undefined)	none
CCCCN(C)Cc1c(O)ccc2c(=O)c(-c3ccccc3OC)coc12	none (no result: EBV gp42 inh)
COc1ccc(-n2c(C)cc(/C=C3/SC(=S)N(C)C3=O)c2C)cc1	EBV gp42 inh 61
CCN1C(=C(C#N)C#N)C=Cc2cc(C)ccc21	GLD-1 RNA inh 41
COC1=C(OC)C(=O)C(CCCCCCCCCCO)=C(C)C1=O	none (no result: MCL1 BIM primary, BCLXL inh, GLD-1 RNA inh, MEX-5 binding)
CCCc1cc(C(=O)Nc2cc(OC)ccc2OC)cs1	none (no result: EBV gp42 inh)
COc1cccc(N=C2NC(=O)/C(=C/c3cc([N+](=O)[O-])ccc3O)S2)c1	none (no result: EBV gp42 inh)
Cc1ccnc(Nc2nc(-c3ccc(O)cc3)cs2)c1	none (no result: EBV gp42 inh)
COc1ccc(CNC(=O)CCS(=O)(=O)c2ccc3c(c2)NC(=O)CS3)cc1	none (no result: EBV gp42 inh)
Cc1c(C(=O)N2CCCC2)c(S(=O)(=O)N2CCN(c3ccccc3F)CC2)c(C)n1C	none (no result: EBV gp42 inh)
O=C(CN1C(=O)S/C(=C\C=C\c2ccccc2)C1=O)Nc1ccccc1C(=O)O	none
CCCCCCOC(=O)C(C#N)c1nc2ccccc2nc1N1CCOCC1 (centres undefined)	EBV gp42 inh 99
CCOC(=O)C1CCCN(c2nc3ccccc3nc2C(C#N)C(=O)NCc2ccccc2)C1 (centres undefined)	EBV gp42 inh 54
Clc1ccccc1C1Nc2cccc3cccc(c23)N1	BCLXL inh 38 (no result: EBV gp42 inh)
Oc1ccc2ccccc2c1/C=N/Nc1nnc(-c2ncc[nH]2)c2ccccc12	MEX-5 binding -35
N#CC(C(=O)NCc1ccccc1)c1nc2ccccc2nc1N1CCCC1 (centres undefined)	MEX-5 binding -97
Cc1ccc(CNC(=O)c2ccc(C)c(S(=O)(=O)N3CCCCC3)c2)cc1	none (no result: EBV gp42 inh, MEX-5 binding)
CCN1CCN(Cc2ccc(NC(=O)c3ccc(C)c(/C=C/c4cnc(Nc5cc(N6CCNCC6)nc(C)n5)cn4)c3)cc2C(F)(F)F)CC1	BCLXL inh 38 (no result: EBV gp42 inh)
CCNC(=O)c1c(N)sc2c1CCCCC2	BCLXL inh 39
COc1ccccc1CCN1CCCC(CN(C)Cc2ccc(OCCO)cc2)C1 (centres undefined)	none (no result: EBV gp42 inh)
COC/C=C/C1=CC2=CC(=O)C(C)(O)C(=O)C2=CO1 (centres undefined)	MCL1 BIM primary 64, MEX-5 binding -47 (no result: EBV gp42 inh)
CN1/C(=C\C=C2/C(=O)Oc3ccccc3C2=O)C(C)(C)c2ccccc21	BCLXL inh 47
O=C1CS/C(=N/N=C/c2cccs2)N1	MEX-5 binding -32
CSc1ccccc1-c1nnc(-c2ccc(Cl)cc2Cl)o1	none
O=c1[nH][nH]c2cc(=O)n(-c3ccc(Cl)cc3)nc12	MEX-5 binding -32
N#C/C(=C\c1ccccc1[N+](=O)[O-])C(=O)Nc1ccc(S(N)(=O)=O)cc1	BCLXL inh 33
COc1ccccc1C(=O)N/C(=C/c1ccco1)C(=O)Nc1cccc(C(=O)O)c1	BCLXL inh 31 (no result: EBV gp42 inh)
Cc1c2ccccc2nc2ccccc12	none (no result: EBV gp42 inh)
CCN(CC(=O)Nc1c(C(=O)OC)[nH]c2ccccc12)c1ccc2c(c1)OCO2	BCLXL inh 44
CCc1nn(C)c2c(=O)c(=O)c2n(C)[nH]1	BCLXL inh 33
O=C(N/N=C/c1cc(Br)cc(Br)c1O)c1ccncc1	MCL1 BIM primary 45, BCLXL inh 33, GLD-1 RNA inh 31
CCc1nn2c(=O)cc(COc3ccc(/C=C4\C(=N)N5N=C(CC(C)C)SC5=NC4=O)cc3)nc2s1	none
CCCCc1cn([C@@H](CCCCN)C(=O)N2CCNCC2)nn1	BCLXL inh 39, MEX-5 binding -29
NS(=O)(=O)c1ccc(N/N=C/c2ccc(O)c(O)c2O)c([N+](=O)[O-])c1	EBV gp42 inh 97 (no result: MCL1 BIM primary, BCLXL inh, GLD-1 RNA inh, MEX-5 binding)
Nc1c(N(CCC2=CCCCC2)C(=O)Cc2ccc(F)cc2)c(=O)[nH]c(=O)n1Cc1ccccc1	none (no result: EBV gp42 inh)
CN(CC(=O)Nc1ccccc1Cl)CC(=O)Nc1cccc2ccccc12	none (no result: MCL1 BIM primary, BCLXL inh, EBV gp42 inh, MEX-5 binding)
O=c1oc(-c2ccco2)nc2ccccc12	none
C#CCN1C(=O)S/C(=C/C=C/c2ccc(N(C)C)cc2)C1=O	MCL1 BIM primary 44, BCLXL inh 55 (no result: MEX-5 binding)
COc1ccc2[nH]cc(CCNS(=O)(=O)Cc3ccccc3)c2c1	none
COC(c1ccc(Cl)cc1)(c1ccc(Cl)cc1)C(Oc1nc(C)cc(C)n1)C(=O)O (centres undefined)	none (no result: EBV gp42 inh)
Nc1c(N2CCCC2)cc(Cl)c2nonc12	BCLXL inh 50
N#Cc1c(-c2ccco2)cc(-c2ccccc2)[nH]c1=O	BCLXL inh 34
COc1ccc(C(=O)Nc2nc(-c3ccc([N+](=O)[O-])cc3)c(-c3ccccc3)s2)cc1	MEX-5 binding -162 (no result: EBV gp42 inh)
COc1ccccc1CNC(=O)CCCNC(=O)Cn1cnc2sc(C)c(C)c2c1=O	none (no result: EBV gp42 inh)
COc1ccc(S(=O)(=O)Nc2ncccc2C)c2ccccc12	none (no result: EBV gp42 inh)
COc1ccc(-c2cn3nc(SCC(=O)NC4CCCCC4)ccc3n2)cc1	none (no result: EBV gp42 inh)
